This is an account of results in PubChem BioAssay (NCATS).

Values without a mark were called inactive. Records with an inconclusive call do not appear. The source made the active and inactive calls. Calls come from the whole dose curve; as a rule, active = well fitted curve in the direction sought with a large enough effect; inconclusive = small, poorly fitted or top-dose-only effect, or another doubt; inactive = no such curve, though single readings can be large; an effect the other way counts as inactive or inconclusive.

Test [1] can be described thus: Primary qHTS for inhibitors of nuclear receptor binding SET domain protein 2 (NSD2) in an RCH-ACV wild type WT cells (2C) (AID 1645877). For activity change, negative = cell killing: % is set by controls: 0 for no effect and ±100 for the full control effect. Note: nearly all actives have a fitted effect of over 70% in size. Note: potency is the fitted concentration of half-maximal effect. Background: qHTS replaces the single test concentration by a dilution series.
Test [2] addresses Glutathione peroxidase 1 (Homo sapiens) (UniProt P07203). As to the kind of experiment: Primary qHTS Assay for Inhibitors of Recombinant Selenoprotein Glutathione Peroxidase 1 (GPX1) (AID 1845191). For activity, negative = inhibition: % is set by controls: 0 for no effect and ±100 for the full control effect. Note: nearly all actives have a fitted effect of over 65% in size. The gist of the method:
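NADPH consumption tracked by fluorescence at 340/450 nm between t=0 and t=15 min, room temperature. Final mix: 10 nM GPX1, 100 nM glutathione reductase, 1 mM GSH, 0.5 mM NADPH, 0.5 mM cumene hydroperoxide, 0.01% BSA; 30 min compound–enzyme preincubation.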

Test [3] concerns the target Phospholipid hydroperoxide glutathione peroxidase GPX4 (Homo sapiens) (UniProt P36969). As to the kind of experiment: Primary qHTS Assay for Inhibitors of Recombinant Selenoprotein Glutathione Peroxidase 4 (GPX4) (AID 1845192). For activity change, negative = inhibition: series mostly up to about 50 µM; % is set by controls: 0 for no effect and ±100 for the full control effect. Note: nearly all actives have a fitted effect of over 65% in size. Summed up:
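NADPH consumption followed by fluorescence at 340/450 nm, t=0 and after 15 min at room temperature. Reaction started with cumene hydroperoxide (0.5 mM final) after 30 min compound–GPX4 preincubation; final 200 nM GPX4, 100 nM GR, 1 mM GSH, 0.5 mM NADPH.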

The target of test [4] is Luciferin 4-monooxygenase (Photinus pyralis) (UniProt P08659). Description: Primary firefly luciferase (FLuc) qHTS assay for identification of artifact compounds. (AID 1845220).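 For activity change, negative = inhibition: series mostly up to about 54 µM; plate controls were DMSO vehicle for no effect and no enzyme for full effect.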 Note: nearly all actives have a fitted effect of over 60% in size. Summed up:
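Compounds sat 15 min at room temperature with 10 uM luciferin and 10 uM ATP (pH 7.6 Tris acetate). Firefly luciferase (10 nM final) was then added, and luminescence was read 5 min later. Data normalized to no-enzyme and DMSO controls were Hill-fitted.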

Test [5] can be described thus: Primary fluorescence-based thiol-reactive (MSTI) qHTS assay for identification of artifact compounds. (AID 1845221).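 For activity change, negative = thiol reactive: series mostly up to about 54 µM; thiol-reactive compounds lower the probe fluorescence signal.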 Note: nearly all actives have a fitted effect of over 65% in size. Note: potency is the fitted concentration of half-maximal effect. Summed up: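 Curve-fitted percent inhibition (4-parameter Hill) derived from fluorescence, Ex 525/Em 598 nm, scaled with Acetyl-MSTI and MSTI; 1 h incubation at room temperature.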
In test [6] the test system is Nanoluciferase (engineered Oplophorus gracilirostris luciferase). As to the kind of experiment: Primary Nanoluciferase (NLuc) qHTS assay for identification of artifact compounds. (AID 1845222).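 Note: series mostly up to about 54 µM; 0% = DMSO and -100% = no enzyme.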 The gist of the method:
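Luminescence from secreted NLuc (filtered, 1:55-diluted S16 cell medium) read 5 min after Nano-Glo substrate; compounds preincubated 15 min, RT. Hill fits of inhibition normalized to DMSO and no-enzyme.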

Test [7] in a line: Primary redox qHTS assay for identification of artifact compounds. (AID 1845223).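 Note: 0% = DMSO and 100% = reference compound.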 Summed up:
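Redox-cycling detection via DTT (250 uM final) oxidation coupled to Amplex Red (25 uM)/HRP (250 mU/mL) in HBSS. 15 min preincubation plus 30 min after DTT, room temperature. Ex/Em 525/598 nm; 4-parameter Hill fit against DMSO and 10 uM DA3003.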

Chain of Phospholipid hydroperoxide glutathione peroxidase GPX4 (Homo sapiens) (P36969 whole entry, looked up): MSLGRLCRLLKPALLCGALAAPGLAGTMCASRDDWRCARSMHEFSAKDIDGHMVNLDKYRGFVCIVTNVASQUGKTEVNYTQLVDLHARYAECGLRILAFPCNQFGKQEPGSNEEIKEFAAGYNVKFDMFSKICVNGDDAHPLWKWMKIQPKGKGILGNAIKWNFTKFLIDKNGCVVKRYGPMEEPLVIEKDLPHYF
Chain of Glutathione peroxidase 1 (Homo sapiens) (P07203 whole entry, looked up): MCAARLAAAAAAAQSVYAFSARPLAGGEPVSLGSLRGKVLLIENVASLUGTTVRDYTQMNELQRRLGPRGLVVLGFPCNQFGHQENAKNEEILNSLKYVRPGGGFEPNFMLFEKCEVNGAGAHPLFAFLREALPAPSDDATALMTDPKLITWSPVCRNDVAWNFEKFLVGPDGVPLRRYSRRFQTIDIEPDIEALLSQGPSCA

Consider `C[C@H](O)[C@H](O)/C=C/c1cccc(O)c1CO`, for which the Potency entry in test [1], in test [2], in test [3], in test [4], in test [5] and in test [6] was “inactive” throughout. The Potency result in test [7] was “inactive”.
For the compound `C[C@@H]1O[C@@H](O[C@H]2[C@@H]3C=CO[C@@H](O[C@@H]4O[C@H](CO)[C@@H](O)[C@H](O)[C@H]4O)[C@@H]3[C@@]3(CO)O[C@@H]23)[C@H](OC(=O)/C=C/c2ccc(O)c(O)c2)[C@H](O)[C@H]1O`, the Potency entry in test [1], in test [2], in test [3], in test [4], in test [6] and in test [7] was “inactive” throughout. Further, the Potency in test [5] was 0.793 µM (active).
Regarding `CC(=O)O[C@]1(C(C)=O)CC[C@H]2[C@@H]3C[C@H](C)C4=CC(=O)C=C[C@]4(C)[C@@]3(F)[C@@H](O)C[C@@]21C`, the Potency in test [1] is 0.0129 µM (active). Moreover, the Potency entry in test [2], in test [3], in test [4], in test [5], in test [6] and in test [7] was “inactive” in each case.
For the compound `COc1cc([C@H]2c3cc(O)c(OC)cc3C[C@@H](CO[C@@H]3O[C@H](CO)[C@@H](O)[C@H](O)[C@H]3O)[C@@H]2CO)ccc1O`, the Potency entry in test [1], in test [2], in test [3], in test [4], in test [6] and in test [7] was “inactive” throughout. For the same compound, the Potency in test [5] was 8.22 µM (active).
As for `Cc1cc(Nc2ncc3cc(-c4c(Cl)cccc4Cl)c(=O)n(C)c3n2)ccc1F`, the Potency in test [1] was 0.817 µM (active). Also, the Potency result in test [2], in test [3], in test [4], in test [5], in test [6] and in test [7] was “inactive” in each case.
Take `COCC1OC(OC(C)(C)C2CCC3(C)C=C(C4CCC5C4(C)CC(O)C4OC(C(C)(C)OC6OC(CO)C(O)C(O)C6NC(C)=O)CCC45C)CCC3O2)C(NC(C)=O)C(O)C1O` (configuration not stated): the outcome in test [1] is “inactive [at 9.23 µM]”. In addition, the Potency result in test [2] and in test [3] was “inactive” each time. The activity change, negative = inhibition in test [4] was 0.545% [at 11.6 µM]. Besides, the activity change, negative = thiol reactive in test [5] is 5.19% [at 11.5 µM]. For the same compound, in test [6], the activity, negative = inhibition is -0.592% [at 11.6 µM]. For the same compound, the redox activity (% of DA3003) in test [7] was 3.42% [at 11.5 µM].
For the compound `CC(C)CC(=O)O[C@@H]1OC=C(CO[C@@H]2O[C@H](CO)[C@@H](O)[C@H](O)[C@H]2O)[C@H]2[C@@H]3O[C@H]3[C@@](O)(CO)[C@@H]12`, the Potency result in test [1], in test [2], in test [3], in test [4], in test [5] and in test [6] was “inactive” in each case. Moreover, the Potency result in test [7] was “inactive”.
For the compound `CC1(C)CC[C@]2(C(=O)O)[C@H](O)C[C@]3(C)C(=CCC4[C@@]5(C)CC[C@H](O[C@@H]6O[C@H](CO[C@@H]7OC[C@H](O)[C@H](O)[C@H]7O[C@@H]7OC[C@@H](O)[C@H](O)[C@H]7O)[C@@H](O)[C@H](O)[C@H]6O[C@@H]6O[C@H](CO)[C@@H](O)[C@H](O)[C@H]6O)C(C)(C)C5CC[C@]43C)[C@@H]2C1` (some centres not stated), the activity change, negative = cell killing in test [1] is -6.47% [at 9.23 µM]. Also, the Potency entry in test [2] and in test [3] was “inactive” in each case. For the same compound, in test [4], the activity change, negative = inhibition was 0.747% [at 11.6 µM]. Also, in test [5], the activity change, negative = thiol reactive was 242% [at 11.5 µM]. Besides, the activity, negative = inhibition in test [6] is 3.21% [at 11.6 µM]. The redox activity (% of DA3003) in test [7] was 15.6% [at 11.5 µM].
As to `CCCCC1CCN(CCCC(=O)c2ccccc2C)CC1`, in test [1], the Potency is 16.3 µM (active). The Potency result in test [2], in test [3], in test [4], in test [5], in test [6] and in test [7] was “inactive” each time.
As to `N[C@H]1Cc2ccccc2N(O)C1=O`, the Potency in test [1] is 12.9 µM (active). Further, the Potency result in test [2], in test [3], in test [4], in test [5], in test [6] and in test [7] was “inactive” each time.
For the compound `NC(=O)[C@H](O[C@@H]1O[C@H](CO)[C@@H](O)[C@H](O)[C@H]1O)c1ccccc1`, the Potency result in test [1], in test [2], in test [3], in test [4], in test [6] and in test [7] was “inactive” throughout. In addition, the Potency in test [5] was 16.5 µM (active).
For `C=C1C(OC(=O)/C(C)=C\C)[C@@]23CCC4[C@@](C)(CCC[C@@]4(C)C(=O)O)C2CC[C@H]1C3OC(C)=O` (some centres not stated), the Potency entry in test [1], in test [2], in test [3], in test [4], in test [5] and in test [6] was “inactive” in each case. Besides, in test [7], the Potency entry was “inactive”.
Turning to `O=C(O[C@H]1[C@@H]2C[C@@H]3OC[C@](O)([C@@H]1Cl)[C@H]2C(O[C@@H]1O[C@H](CO)[C@@H](O)[C@H](O)[C@H]1O)O3)c1ccc(O)c(O)c1` (some centres not stated), the Potency result in test [1], in test [2], in test [3], in test [4], in test [6] and in test [7] was “inactive” each time. Moreover, the Potency in test [5] was 1.46 µM (active).
On to `C[C@@H]1C[C@@H](O)[C@@]23CO[C@@H](O)[C@@H]2CCC[C@@H]3[C@@]12C[C@@H](c1ccoc1)OC2=O`, for which the Potency entry in test [1], in test [2], in test [3], in test [4], in test [5] and in test [6] was “inactive” in each case. Moreover, the Potency result in test [7] is “inactive”.
Consider `C=CC(=O)N1CCN(C(=O)CNc2cc(I)c(Cl)cc2O)CC1`, for which the results for the Potency in test [1] and in test [5] were 5.15 µM (active) and 8.44 µM (active), respectively. The Potency entry in test [2], in test [3], in test [4], in test [6] and in test [7] was “inactive” throughout.
On to `C/C=C(\C)C(=O)O[C@@H]1CC2[C@@H](CC=C3C[C@@H](O[C@H]4C[C@H](OC)[C@H](O[C@H]5C[C@H](OC)[C@H](O[C@@H]6O[C@H](C)[C@@H](O[C@H]7C[C@H](OC)[C@H](O[C@@H]8O[C@H](CO)[C@@H](O)[C@H](O)[C@H]8O)[C@@H](C)O7)[C@H](OC)[C@H]6O)[C@@H](C)O5)[C@@H](C)O4)CC[C@@]32C)[C@@]2(O)CC[C@H](C(C)=O)[C@@]12C` (some centres not stated), for which, in test [1], the activity change, negative = cell killing was -12.6% [at 9.23 µM]. Moreover, the outcome is “inactive [at 9.52 µM]” in test [2] and “inactive [at 11.6 µM]” in test [4]. In addition, the activity change, negative = inhibition in test [3] was -6.94% [at 9.73 µM]. Further, the activity change, negative = thiol reactive in test [5] was 14.5% [at 11.5 µM]. The activity, negative = inhibition in test [6] is 2.98% [at 11.6 µM]. Further, in test [7], the redox activity (% of DA3003) is -4.24% [at 11.5 µM].
